Out of some 52,000 compounds screened, about 4,300 (8.3%) were called active. No stated cut-off is given here; in the data, active means survival mostly below about 52% (no sharp cut-off); inactive means mostly above about 56%. This excerpt belongs to a sample that is enriched for actives.
tested on: DeltatarO mutant; test: growth inhibition of S. aureus wild type versus tarO mutant, primary screen, teichoic acid synthesis inhibitors, RN4220, OD600 (AID 463173); conditions: OD600, 18 h, hits give low values, screened at 18.75 µg/mL (by protocol)

| SMILES | survival |
| --- | --- |
| Cc1ccc(Cn2c(C(=O)O)c(CNCc3ccccc3Cl)c3ccc(C)cc32)cc1 | 58% (inactive) |
| CCn1c(NCc2ccccc2)nc2ccccc21 | 95% (inactive) |
| COc1ccc(Nc2c3c(nc4ccccc24)CCC3)cc1Cl | 59% (inactive) |
| CCOc1ccc(S(=O)(=O)Nc2nc3ccccc3nc2Nc2ccc(OC)cc2)cc1 | 68% (inactive) |
| O=C(Nc1ccc2nc(SCC(=O)N3CCCC3)sc2c1)c1cccc(Br)c1 | 57% (inactive) |
| CC(=O)Nc1ccc(Nc2nc3ccc(Cl)cc3n3cnnc23)cc1 | 99% (inactive) |
| COc1ccc(-c2noc(-c3ccc(NC4CCCC4)c([N+](=O)[O-])c3)n2)cc1OC | 55% (inactive) |
| CCN(CC)c1nc(-c2ccccc2)nc2ccccc12 | 86% (inactive) |
| COc1ccccc1NC(=O)N1CCNCC1 | 73% (inactive) |
| Cc1ccc(Cl)cc1NC(=O)CN1C(=O)COc2ccc(S(=O)(=O)N3CCOCC3)cc21 | 101% (inactive) |
| CCCCOC(=O)c1cccc(NC(=O)c2cc3ccccc3o2)c1 | 1% (active) |
| Cc1cccc(N(CC(=O)NCCc2ccccc2)S(=O)(=O)c2ccccc2)c1C | 56% (active) |
| CC(C)(C)C1CCc2oc3ccc(NS(=O)(=O)c4cc(Cl)ccc4Cl)cc3c2C1 (stereo not given) | 73% (inactive) |
| Cc1cccc(Cn2c(C)c(C)c3cc(C(=O)NCc4ccco4)ccc32)c1 | 94% (inactive) |
| Cc1nn2c(-c3ccco3)ccnc2c1-c1ccc(Cl)cc1 | 94% (inactive) |
| CCCCCn1c(CNC(=O)c2ccccc2)nc2ccccc21 | 67% (inactive) |
| COc1ccc2sc(N(Cc3cccnc3)C(=O)c3cccs3)nc2c1 | 76% (inactive) |
| Cc1nc2ccn(Cc3ccco3)c(=O)c2cc1C(=O)N1CCN(c2ccc(F)cc2)CC1 | 135% (inactive) |
| COc1ccc(NC(=O)c2sc3nc(C)c(C(=O)Nc4ccc(C)cc4C)c(-c4ccc(C)o4)c3c2N)cc1 | 51% (inactive) |
| COc1cc(NC(=O)CCCN2C(=O)CCn3nc(-c4cn(C)c5ccccc45)cc32)cc(OC)c1 | 126% (inactive) |
| Cn1cnc(S(=O)(=O)N2CCC(C(=O)N3CCN(c4ccc(Cl)cc4)CC3)CC2)c1 | 37% (active) |
| CCOC(=O)c1c(C)oc2ncnc(Nc3cc(C)cc(C)c3)c12 | 94% (inactive) |
| Cc1cc(C)n(-c2nc3ccccc3nc2Nc2cccc(C(F)(F)F)c2)n1 | 75% (inactive) |

| SMILES | survival |
| --- | --- |
| Cc1ccc(-n2nc3cc(C)c(NC(=O)c4ccc(-c5ccccc5)o4)cc3n2)cc1 | 46% (active) |
| Cc1ccc(Cn2c(C(=O)Nc3ccc(Cl)cc3)cc3sccc32)cc1 | 112% (inactive) |
| COc1cc(C(=O)NCc2nnnn2-c2ccc(C)c(C)c2)cc(OC)c1OC | 98% (inactive) |
| CCCCN(CC)CCNC(=O)c1c(C)oc2ncnc(N3CCOCC3)c12 | 87% (inactive) |
| Cc1ccc(C)c(N2CCN(C(=O)Cn3cnc4onc(-c5ccc(F)cc5)c4c3=O)CC2)c1 | 83% (inactive) |
| CCCNC(=O)CSc1nc(-c2ccccc2)cc(C(F)(F)F)n1 | 77% (inactive) |
| COCC(=O)Oc1c(Sc2ccc(C)cc2)c(C)nn1C(C)(C)C | 78% (inactive) |
| Cc1ccc(OCCSc2nc3ccccc3n2CC(=O)N2CCOCC2)cc1 | 96% (inactive) |
| COC(=O)CN1C(=O)CSc2ccc(S(=O)(=O)Nc3cc(C)ccc3C)cc21 | 25% (active) |
| CC(C)=NNS(=O)(=O)c1ccc(N2CCCC2=O)cc1 | 71% (inactive) |
| Cc1ccc(NC(=O)CN2C=NS(=O)(=O)c3ccccc32)cc1 | 76% (inactive) |
| Cn1nnnc1SCC(=O)N1CCCc2ccccc21 | 81% (inactive) |
| CCC(C)(C)NC(=O)Cn1c(-c2ccc(C)cc2)noc1=O | 86% (inactive) |
| CC(C)OCCCn1c(=O)c2ccccc2n2c(-c3ccccc3)nnc12 | 105% (inactive) |
| Clc1cccc(CSc2nnc(C3CCNCC3)o2)c1 | 104% (inactive) |
| COC(=O)c1ccc(Nc2nc(-c3ccccc3Cl)nc3ccccc23)cc1 | 21% (active) |
| CC(=O)Nc1ccc(S(=O)(=O)N2CCC(C)CC2)cc1 | 96% (inactive) |
| Cc1ccc(C(=O)NCC(c2ccco2)S(=O)(=O)c2ccc(Cl)cc2)cc1C (stereo not given) | 55% (inactive) |
| Cc1ccc(CNC(=O)c2sc3nc(-c4ccccc4)cn3c2C)cc1 | 123% (inactive) |
| CCOc1ccc(C(C)C)cc1S(=O)(=O)Nc1cccc(-c2ccc(N3CCOCC3)nn2)c1 | 87% (inactive) |
| CCC1CCCCN1C(=O)Cn1c(=O)n(CCCCCC(=O)NCc2ccc(F)cc2)c(=O)c2sccc21 (stereo not given) | 170% (inactive) |
| CCOc1ccccc1NC(=O)COc1ccc(S(=O)(=O)NC2CCCCC2)cc1 | 48% (active) |
| O=C(Nc1ccc(F)c(Cl)c1)C1CCCN(S(=O)(=O)c2cccc3nsnc23)C1 (stereo not given) | 67% (inactive) |

| SMILES | survival |
| --- | --- |
| CCOC(=O)c1ccc(NC(=O)Cn2nnc(-c3ccc(C(F)(F)F)cc3)n2)cc1 | 87% (inactive) |
| COc1ccc(CNC(=O)Cc2coc3ccc(C)cc23)cc1 | 108% (inactive) |
| CCOc1ccc(-n2c(CC)nc3c(cnn3-c3ccc(Cl)cc3)c2=O)cc1 | 46% (inactive) |
| COCCCNC(=O)CSc1nc2cc3c(cc2c(=O)n1CCCCCC(=O)NCc1ccc(OC)cc1)OCO3 | 6% (active) |
| CCCn1cc(S(=O)(=O)c2cc(C)ccc2C)c(=O)c2cc(F)c(N3CCN(CC)CC3)cc21 | 80% (inactive) |
| O=S(=O)(Nc1ccc(-c2ccc(N3CCCC3)nn2)cc1)c1ccc(OC(F)(F)F)cc1 | -4% (active) |
| O=S(=O)(c1ccc(Br)cc1)c1nnn2c1nc(NC1CCCCCC1)c1sccc12 | 63% (inactive) |
| COCCN(Cc1ccco1)C(=O)c1cc2c(=O)[nH]c3ccc(C)cc3c2s1 | 53% (inactive) |
| COc1ccc(NCc2cccn2-c2nnc(N3CCCCCC3)s2)cc1 | 71% (inactive) |
| Clc1ccc(-c2noc3ncnc(NCCc4ccccc4)c23)cc1 | 78% (inactive) |
| CCOc1ccccc1C(=O)Nc1ccc2nc(N(CC)CC)cc(C)c2c1 | 65% (active) |
| Cc1cccn2c(=O)c(C(=O)NCc3ccc(F)cc3)c(O)nc12 | 119% (inactive) |
| CCOc1ccc(NC(=O)c2c(C)oc3nc(C)nc(N4CCOCC4)c23)cc1 | 93% (inactive) |
| CCS/C=C/C#CC1(O)CCCCC1 | 90% (inactive) |
| CCS(=O)(=O)c1ncc(Cl)c(C(=O)N2CCN(c3ccc(OC)cc3)CC2)n1 | 68% (inactive) |
| CC1CCC(Nc2ncnc3onc(-c4ccc(F)cc4)c23)CC1 (stereo not given) | 82% (inactive) |
| COc1cccc(N2CC(NC(=O)CCCc3ccccc3)CC2=O)c1 (stereo not given) | 69% (inactive) |
| COC(=O)CC1Oc2ccccc2-n2cc(-c3ccc(C)cc3)nc21 (stereo not given) | 64% (inactive) |
| CC(C)n1c(=O)c2oc3ccccc3c2n(CC(=O)Nc2ccccc2Cl)c1=O | 60% (inactive) |
| COc1ccc(NC(=O)CC2C(=O)N(c3ccc(C)cc3)C(=O)N2Cc2ccc(C)cc2)cc1 (stereo not given) | 68% (inactive) |
| COc1ccc(CNC(=O)C2CCC(CNS(=O)(=O)c3ccc4c(c3)CCCC(=O)N4)CC2)cc1 (stereo not given) | 87% (inactive) |
| COc1ccc(N2CCN(C(=O)C3CCN(S(=O)(=O)Cc4ccccc4)CC3)CC2)cc1 | 78% (inactive) |
| Cn1cc(S(=O)(=O)N2CCCCCC2)cc1C(=O)N1CCN(c2ccc(F)cc2)CC1 | 75% (inactive) |

| SMILES | survival |
| --- | --- |
| O=C(NCc1ccc(F)cc1)c1cc2c(s1)-c1ccccc1SC2 | 45% (active) |
| Cc1ccc(-n2ncc(C(=O)N3CCN(c4cccc(C)c4C)CC3)c2C2CCNCC2)c(C)c1 | 83% (inactive) |
| COc1ccc(C)cc1-n1cnc2cc(C(=O)NC3CCCC3)ccc21 | 119% (inactive) |
| COc1ccc(CNC(=O)c2ccc(CN3C(=O)C(C)=C(c4ccc(C)cc4)S3(=O)=O)cc2)cc1 | 89% (inactive) |
| Cc1ccc(C(=O)N2c3nc(-c4ccco4)nn3C3(CCCCC3)[C@@H]3CCCC[C@@H]32)cc1 | 59% (active) |
| COc1ccc(OC)c(NC(=O)COCc2cc(-c3ccco3)on2)c1 | 49% (inactive) |
| CCC(=O)NC1CC(=O)N(c2ccc3c(c2)OCCO3)C1 (stereo not given) | 82% (inactive) |
| Cc1nc2cccnc2n1-c1cccc(C(=O)NCCc2ccc(S(N)(=O)=O)cc2)c1 | 85% (inactive) |
| O=C1COc2cc(S(=O)(=O)CCC(=O)NC3CCCCC3)c(Cl)cc2N1 | 93% (inactive) |
| CCOc1ccc(CCNC(=O)c2oc(=O)c3ccccc3c2-c2ccc(C)cc2)cc1OCC | 70% (inactive) |
| COc1ccc(NC(=O)c2c(NCc3ccc(C)o3)sc3c2CCC(C)C3)c(OC)c1 (stereo not given) | 82% (inactive) |
| OC1COCc2nc3ccccc3n2C1 (stereo not given) | 57% (active) |
| CC(C)c1ccc(NC(=O)CSc2ncnc3c2sc2ccccc23)cc1 | 70% (inactive) |
| O=C(Nc1nnc(S(=O)(=O)N2CCOCC2)s1)c1cccc(F)c1 | 80% (inactive) |
| O=C(C1CC(c2ccccc2O)=NO1)N1CCCC1 (stereo not given) | 91% (inactive) |
| CCCCNc1nc(Oc2ccc(=O)n(C)n2)nc(N2CCOCC2)n1 | 81% (inactive) |
| CC(=O)Nc1ccc(S(=O)(=O)N2CCC(c3ccncc3)CC2)cc1 | -5% (active) |
| COc1ccccc1N1CCN(c2ncnc3c2cnn3-c2cc(Cl)ccc2C)CC1 | 124% (inactive) |
| COc1ccc(CCNc2oc(/C=C/c3ccc(OC)c(OC)c3)nc2C#N)cc1 | 90% (inactive) |
| Cc1ccccc1C(=O)Nc1ccc2oc(-c3ccc(Cl)c(Cl)c3)nc2c1 | 64% (inactive) |
| O=C(NCC(c1cccnc1)N1CCc2ccccc2C1)c1ccc(F)c(F)c1 (stereo not given) | 70% (inactive) |

Reference: PubChem BioAssay AID463173 (ICCB-Longwood Screening Facility, Harvard Medical School, 2010)
